According to PubChem BioAssay (NCI):
“And” between values parts separate entries of the source, which are not always exact repeats. Equal entries are not always repeated. Compounds without any hit were thinned out: in the full panel of roughly 83,000, 20% have a hit.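 For each line, cells grew in 96-well plates with the test compound present at a single concentration for 48 hours.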 The source made the active and inactive calls. How the source made its calls: active means growth percent below 10; inactive means the rest.

Legend:
Experiment in all cases: NCI-60 one-dose screen, 48 h (100 = growth as untreated, 0 = no growth, -100 = all killed)
Details in all cases: 10 µM unless noted
SR leukemia = test system: SR leukemia
RPMI-8226 leukemia = test system: RPMI-8226 leukemia
OVCAR-5 ovarian = test system: OVCAR-5 ovarian
OVCAR-4 ovarian = test system: OVCAR-4 ovarian
SK-OV-3 ovarian = test system: SK-OV-3 ovarian
IGROV1 ovarian = test system: IGROV1 ovarian
OVCAR-3 ovarian = test system: OVCAR-3 ovarian
HS 578T breast = test system: HS 578T breast
NCI/ADR-RES ovarian = test system: NCI/ADR-RES ovarian
OVCAR-8 ovarian = test system: OVCAR-8 ovarian

SMILES	growth (SR leukemia)	growth (RPMI-8226 leukemia)	growth (OVCAR-5 ovarian)	growth (OVCAR-4 ovarian)	growth (SK-OV-3 ovarian)	growth (IGROV1 ovarian)	growth (OVCAR-3 ovarian)	growth (HS 578T breast)	growth (NCI/ADR-RES ovarian)	growth (OVCAR-8 ovarian)
CCCCCCCCCCCCCCCc1cc(O)ccc1N	74.7% (inactive) and 37.7% (inactive)	39.9% (inactive) and 10.3% (inactive)	92.7% (inactive) and 124% (inactive)	65.2% (inactive) and -19.7% (active)	89.2% (inactive) and 69% (inactive)	16.5% (inactive) and 45.2% (inactive)	66.8% (inactive) and 50.9% (inactive)	107% (inactive) and 95.2% (inactive)	72.1% (inactive) and 49.7% (inactive)	
Cc1c(Cl)cccc1NCN1C(=O)c2ccccc2C1=O		105% (inactive)	107% (inactive)	108% (inactive)	106% (inactive)	116% (inactive)	114% (inactive)	118% (inactive)	110% (inactive)	99.8% (inactive)
O=C(Cc1cccc2ccccc12)N/N=C/c1ccc2c(c1)CCC2	23% (inactive)	75.1% (inactive)	80.9% (inactive)	104% (inactive)	83.2% (inactive)	47.8% (inactive)	75.8% (inactive)	85.3% (inactive)	31% (inactive)	
Cn1cc(-c2cc3c(Nc4ccc(CC(=O)Nc5cc(C(C)(C)C)on5)cc4)ncnc3[nH]2)cn1	2.58% (active)	-2.19% (active) and -22.3% (active)	-8.65% (active) and 5.67% (active)	-12.1% (active) and 5.44% (active)	-5.62% (active) and -14.8% (active)	-12.2% (active) and 2.63% (active)	-15.1% (active) and -6.62% (active)	-22.4% (active) and -15.2% (active)	79.5% (inactive) and 80.3% (inactive)	
OC(CSc1ccccc1)CN1CCN(c2cccc(Cl)c2)CC1 (stereo unspecified)	87.2% (inactive) and 102% (inactive)	92.9% (inactive) and 97.3% (inactive)	105% (inactive) and 96.9% (inactive)	97.1% (inactive) and 107% (inactive)	105% (inactive) and 107% (inactive)	105% (inactive) and 122% (inactive)	120% (inactive) and 101% (inactive)	118% (inactive) and 88.7% (inactive)	99.6% (inactive) and 88.7% (inactive)	
O=C1OC(Oc2ccc(Br)cc2)(c2ccccc2)c2ccccc21 (stereo unspecified)	75.4% (inactive)	85.8% (inactive)	97.3% (inactive) and 110% (inactive)	92.1% (inactive)		79.7% (inactive) and 81.3% (inactive)	87.4% (inactive) and 68.8% (inactive)		90.8% (inactive) and 76.8% (inactive)	
NCCSC(C[N+](=O)[O-])c1ccccc1Cl (stereo unspecified)		-22.6% (active)	99.5% (inactive)	102% (inactive)	112% (inactive)		-75.7% (active)	-1.76% (active)	106% (inactive)	61% (inactive)
Fc1ccccc1Nc1n[nH]c(=S)s1		110% (inactive)	99.2% (inactive)	122% (inactive)	110% (inactive)	126% (inactive)	107% (inactive)	107% (inactive)	115% (inactive)	103% (inactive)
CN1C(=O)C(N=Nc2ccc([N+](=O)[O-])cc2)SC1=S (stereo unspecified)		32.7% (inactive) and 10.8% (inactive)	56.2% (inactive) and 51.5% (inactive)	65.8% (inactive) and 76.7% (inactive)	66.6% (inactive) and 69.2% (inactive)		59.3% (inactive) and 62.7% (inactive)	72.6% (inactive) and 71% (inactive)	45.7% (inactive) and 15.5% (inactive)	70.7% (inactive) and 72.4% (inactive)
CCOc1ccc2nc3cc(N)ccc3c(N)c2c1		113% (inactive) and 86.4% (inactive)	94.1% (inactive) and 99.6% (inactive)	56.6% (inactive) and 49.2% (inactive)	61% (inactive) and 76.5% (inactive)	69.9% (inactive) and 99.4% (inactive)	35.3% (inactive) and 22.8% (inactive)	28.8% (inactive)	88.4% (inactive) and 71.8% (inactive)	28.9% (inactive) and 29.6% (inactive)
O=C(O)C1(C(=O)O)CCC1.[NH2-].[NH2-].[Pt+2]	122% (inactive) and 50.7% (inactive)	104% (inactive)	97.6% (inactive) and 83.7% (inactive)	109% (inactive) and 92.2% (inactive)		95.6% (inactive)	117% (inactive) and 105% (inactive)	105% (inactive) and 112% (inactive)	103% (inactive) and 99.7% (inactive)	
CNC(=O)c1cccc(-c2ccc3c(N4CCOC[C@@H]4C)nc(N4CCOC[C@@H]4C)nc3n2)c1	9.14% (active) and 1.3% (active)	3.4% (active) and 4.33% (active)	8.26% (active) and -3.61% (active)	-17.7% (active) and -18.2% (active)	-23% (active) and -36.9% (active)	-16.6% (active) and -36.1% (active)	4.95% (active) and 11.5% (inactive)	-31.1% (active)	1.66% (active) and -15.6% (active)	
CC(O)Cn1cnc2c1c(=O)n(C)c(=O)n2C (stereo unspecified)			125% (inactive)	96.5% (inactive)		90.6% (inactive)	108% (inactive)		112% (inactive)	97.6% (inactive)
Cc1cc(O)c2c(c1)C(=O)c1cc(O)cc(O)c1C2=O	108% (inactive) and 86% (inactive)	75.8% (inactive) and 74.3% (inactive)	68% (inactive) and 95.6% (inactive)	55% (inactive) and 68.5% (inactive)	102% (inactive) and 84.8% (inactive)	65.9% (inactive) and 101% (inactive)	84.1% (inactive) and 95.9% (inactive)	89.7% (inactive) and 88.9% (inactive)	91.6% (inactive) and 101% (inactive)	
CC(=O)c1ccc2c(c1)N(CCCN1CCN(CCO)CC1)c1ccccc1S2	-30.2% (active)	77.6% (inactive) and 10.7% (inactive)	93% (inactive) and 51.6% (inactive)	101% (inactive) and 49.8% (inactive)	152% (inactive) and 50.5% (inactive)		103% (inactive) and 40.7% (inactive)	87.6% (inactive) and -20.1% (active)	95.6% (inactive) and 45.8% (inactive)	
